# From PubChem BioAssay AID652040 (Broad Institute, 2013)
# Measured potencies and affinities stand elsewhere. Activity calls are given as the source filed them.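 Rule for the calls: active = falling luciferase signal whose fitted half-maximal concentration is at most twice the top tested dose; inconclusive = flat inhibition between 30 and 70% or a poor curve fit; inactive = the rest.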
# Assay: off-target signal loss in HeLa-CEM21 co-culture – HeLa F-luc CTL cells, cherry-picked, counter-screen for HIV-1 Env fusion inhibitor project, dose response (AID 652040);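 note: more negative values mean stronger loss of luciferase signal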
# Conditions: HeLa-F-luc CTL cells with CEM21, firefly luciferase counterscreen; series mostly up to 35 µM
row,SMILES,outcome
1,O=C(NCCCN1CCc2ccccc2C1)Nc1ccc(Cl)cc1,inactive
2,c1ccc2c(c1)OCC(CNc1ncnc3nc[nH]c13)O2 (stereo not drawn),inactive
3,CCOc1ccccc1C(=O)NCC(=O)NNC(=O)CN(C)S(=O)(=O)c1ccc(Cl)cc1,inactive
4,COc1ccc(NC(=O)c2ccc(Cl)c(S(=O)(=O)N3CCc4ccccc4C3)c2)cn1,inactive
5,Cc1nn(C)c(C)c1CN(C)S(=O)(=O)c1ccc2ccccc2c1,inactive
6,CCOC(=O)C1CCCN(Cc2nc(N)nc(Nc3ccc(OC)cc3)n2)C1 (stereo not drawn),inactive
7,COc1ccc(N2CCn3c2nc2c3c(=O)n(CCCc3ccccc3)c(=O)n2C)c(OC)c1,inactive
8,Cc1ccc(NC(=O)c2ccc(CN3CCc4ccccc4C3)cc2)cc1,inactive
9,COCCCNC(=O)c1sc2ncnc(N3CCc4ccccc4C3)c2c1C,inactive
10,COc1ccc(C(O)c2nc3ccccc3n2C)cc1OC (stereo not drawn),inactive
11,c1csc(CNc2ncnc3sccc23)c1,inactive
12,O=C(Nc1ccc(Cl)cc1)C1CCCN(C2=NS(=O)(=O)c3ccccc32)C1 (stereo not drawn),inactive
13,O=C(CCNC(=O)c1ccc(Br)cc1)NNC(=O)COc1ccccc1F,inactive
14,Cc1ccc(Cn2ncc3c(N4CCN(Cc5ccc(Cl)cc5)CC4)ncnc32)cc1,inactive
15,CC(CCc1ccco1)NC(=O)CCc1nnc2ccc(NCc3ccccc3Cl)nn12 (stereo not drawn),inactive
16,CN1C(=O)C2(c3ccccc31)N(C)CC(c1ccccc1)C21SC(=S)N(Cc2ccco2)C1=O (stereo not drawn),inactive
17,Cc1cccc(C)c1NC(=O)N1CCN(c2nc3ccccc3s2)CC1,inactive
18,COc1ccc(C(=O)NCCc2ccc(Cl)cc2)cc1S(=O)(=O)N1CCCCC1C (stereo not drawn),inactive
